# Results filed as inconclusive are left out. Entries that show only a call come without a potency. Activity calls are given as the source filed them. Calls follow the shape of the dose curve; as a rule, active = well fitted inhibition curve with a large enough effect in the repeat runs; inconclusive = weak or mixed curves; inactive = no such curve, though single readings can be large or run the other way.
# Biological target: Cytochrome P450 3A4 (Homo sapiens) (UniProt P08684)
# Experiment: Cytochrome P450 Family 3 Subfamily A Member 4 (CYP3A4) small molecule antagonists: luciferase reporter qHTS assay (AID 1671201); also: nearly all actives have a fitted effect of over 50% in size
# Conditions: P450-Glo CYP3A4 enzyme, luciferin luminescence, 1 h; series mostly up to 115 µM
# Method in brief: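 qHTS, 1536-well. CYP3A4 + proluciferin substrate, cpd 10 min RT → NADPH regen 1 h RT → detection reagent 20 min → luminescence (RLU). Ketoconazole positive control.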
# Potency is read from the fitted curve at half-maximal effect.
# Sequence of Cytochrome P450 3A4 (Homo sapiens) (P08684 whole entry, looked up): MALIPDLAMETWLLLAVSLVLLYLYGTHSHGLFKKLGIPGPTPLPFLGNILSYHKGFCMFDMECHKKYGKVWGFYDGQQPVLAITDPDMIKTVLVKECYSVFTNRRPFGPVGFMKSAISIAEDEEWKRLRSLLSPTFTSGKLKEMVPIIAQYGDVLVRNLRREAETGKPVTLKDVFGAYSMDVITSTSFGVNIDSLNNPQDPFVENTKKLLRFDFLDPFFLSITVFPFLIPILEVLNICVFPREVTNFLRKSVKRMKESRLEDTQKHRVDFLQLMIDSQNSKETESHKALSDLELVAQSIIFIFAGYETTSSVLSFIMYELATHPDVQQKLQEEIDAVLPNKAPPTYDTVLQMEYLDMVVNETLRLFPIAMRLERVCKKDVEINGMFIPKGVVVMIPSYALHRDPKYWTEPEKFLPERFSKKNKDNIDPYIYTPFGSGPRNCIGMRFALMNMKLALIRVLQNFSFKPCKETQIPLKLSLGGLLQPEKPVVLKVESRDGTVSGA
SMILES,Potency,"activity change, negative = inhibition"
CCCCCCCCOC(=O)CCCCCCCCC(=O)OCCCCCCCC,inactive,
O=C1CCCc2ccccc21,inactive,
O=c1oc2c(O)c(O)cc3c(=O)oc4c(O)c(O)cc1c4c23,,6.71% [at 23.6 µM] (inactive)
NCCC(O)(P(=O)(O)O)P(=O)(O)O,inactive,
NCCCN1CCN(CCCN)CC1,inactive,
CCCCCCCCCC/C=C/C#N,inactive,
O=C(O)c1cccc(Cl)c1Cl,inactive,
FC(F)(F)c1ccccc1,inactive,
CCCCCCOc1ccc(N)cc1,35.6 µM (active),
O=C(O)C(=O)Cc1c[nH]c2ccccc12,inactive,
CCCCCCCCCC#N,inactive,
CC(C)(C)C1CCCCC1=O (stereo unspecified),inactive,
CN(C)Cc1ccccc1,inactive,
CC(C)C1=CC2=CC[C@@H]3[C@](C)(CCC[C@@]3(C)C(=O)O)[C@H]2CC1,35.6 µM (active),
COc1ccc(Nc2ccc(OC)cc2)cc1,18.2 µM (active),
CC(=O)OC1C2(C)CCC(C2)C1(C)C (stereo unspecified),inactive,

SMILES,Potency,"activity change, negative = inhibition"
CCN(O)CC,inactive,
Cc1ccc([N+](=O)[O-])cc1Cl,inactive,
Cc1nc(-c2ccccn2)ncc1C(=O)Nn1cc(C)c2cc(F)ccc21,7.96 µM (active),
CCN(CCCc1ccccc1)CCCc1ccccc1,inactive,
CC(C)(C)c1ccc(OC(=O)c2ccccc2O)cc1,inactive,
CCCN(CCC)C(=O)C(CCC(=O)O)NC(=O)c1ccccc1 (stereo unspecified),inactive,
O=C(O)CN(CCN(CC(=O)O)CC(=O)O)CCN(CC(=O)O)CC(=O)O,,10.1% [at 23.6 µM] (inactive)
Cc1cc2c(s1)Nc1ccccc1N=C2N1CCN(C)CC1,inactive,
OCCN(CCO)CCN(CCO)CCO,inactive,
Cc1nc(N)nc(N)c1-c1ccc(Cl)c(Cl)c1,inactive,
CCCCC1CCC(=O)O1 (stereo unspecified),inactive,
C=CC1CO1 (stereo unspecified),inactive,
Nc1ccc(Oc2ccc(N)c(N)c2)cc1,3.56 µM (active),
CCCc1c2oc(C(=O)O)cc(=O)c2cc2c(=O)cc(C(=O)O)n(CC)c12,inactive,
O=C1CCCCC1C1CCCCC1 (stereo unspecified),inactive,

# From PubChem BioAssay (Tox21)
